Results filed as inconclusive are left out. Active and inactive are the calls of the source. Unless noted, calls follow the shape of the dose curve; as a rule, active = well fitted curve in either direction with a large enough effect (not every such curve was filed as active); inconclusive = small, poorly fitted or top-dose-only effect, or another doubt; inactive = flat fitted curve, though single readings scatter.
Columns and labels:
[1] = biological target: Lysosomal acid glucosylceramidase (Homo sapiens) (UniProt P04062); assay: Glucocerebrosidase-p2 (AID 348; in the data active = potency below about 10 µM; also: potency is read from the fitted curve at half-maximal effect); conditions: purified GBA, blue fluorogenic substrate, 40 min
How it was run: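 Normal human glucocerebrosidase (0.2 nM) with blue fluorogenic substrate (80 uM final) in citrate/phosphate pH 5.9 with 10mM sodium taurocholate, 0.01% tween-20; 40 min RT, NaOH/glycine stop; fluorescence Ex 365/Em 440; AC50 from a titration from 0.6 nM upwards.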

[2] = AP1 Signaling Pathway (AID 357); conditions: ME-180 AP-1-bla reporter, EGF-induced, beta-lactamase ratio, 5 h; at 7.69 µM (top of the series) unless noted; also: % is scaled to controls: 0 for no effect and ±100 for the full control effect
How it was run: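 ME-180 cells with beta-lactamase reporter under AP-1 response element, stimulated with EC50 EGF; compounds tested in titration series, 5 h at 37 °C. CCF4 substrate added 2.5 h at room temperature; 460/530 nm emission ratio gave %activity and AC50.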

[3] = biological target: Cytochrome P450 1A2 (Homo sapiens) (UniProt P05177); assay: p450-cyp1a2 (AID 410; calls by dose curve; also: potency is read from the fitted curve at half-maximal effect;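 as to activity change, negative = inhibition: -100% = full effect of reference inhibitor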); conditions: recombinant CYP1A2, luciferin-ME demethylation, luminescence; series mostly up to 11.4 µM
How it was run: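 Read-out is luminescence from luciferin produced by CYP1A2 demethylation of Luciferin-ME (100uM, at Km). Detection reagent stopped the 60 min NADPH-dependent reaction; signals were normalized to 57 uM furafylline.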

[4] = NFAT Signaling Pathway (AID 444); conditions: Jurkat NFAT-bla M1, carbachol, beta-lactamase ratio, 5 h; at 7.69 µM (top of the series) unless noted;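 also: carbachol stimulus at about its EC50 of 1 µM final; % is scaled to controls: 0 for no effect and ±100 for the full control effect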
How it was run: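 Jurkat cells carrying an NFAT-driven β-lactamase reporter and co-transfected muscarinic M1 receptor were treated with compound plus carbachol (1 uM final, an EC50 level) for 5 h at 37 °C. CCF4 loading followed for 1 h at RT; 460/530 nm ratio gave %activity.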

[5] = Stat Signaling Pathway (AID 446); conditions: ME-180 SIE beta-lactamase reporter, IL-6 stimulated, 5 h; at 7.69 µM (top of the series) unless noted;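 also: ME-180 cervical cancer cells given 40 pM IL-6 alongside compound; SIE-controlled beta-lactamase reporter measured as 460/530 nm FRET emission ratio; % is scaled to controls: 0 for no effect and ±100 for the full control effect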
How it was run: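 Emission at 460 and 530 nm (excitation 405 nm) reports SIE-controlled beta-lactamase in ME-180 cells. Cells received compound with 40 pM IL-6 for 5 hrs at 37 C; data scaled between 300 pM IL-6 and 125 nM JAK-inhibitor controls.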

[6] = biological target: Glucocorticoid receptor (Homo sapiens) (UniProt P04150); assay: GR-GFP Redistribution (AID 450;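 active = compounds whose dose series gives a full or clear partial fitted curve of increased nuclear translocation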; also: potency is read from the fitted curve at half-maximal effect); conditions: U2OS GR-GFP nuclear translocation, laser cytometry, 2 h
[7] = biological target: Glucocorticoid receptor (Homo sapiens) (UniProt P04150); assay: GR-EFC Redistribution (AID 451; calls by dose curve; also: potency is read from the fitted curve at half-maximal effect); conditions: CHO-K1 GR-EFC translocation, beta-gal luminescence, 2 h
How it was run: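 CHO-K1 cells stably expressing nuclear-localized β-gal enzyme acceptor and GR fused C-terminally to the enzyme donor fragment; ligand-driven nuclear translocation restores β-gal by complementation. Compounds titrated up to 46 uM final, 2 h at 37 °C; luminescence read.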

[8] = biological target: 3',5'-cyclic-AMP phosphodiesterase 4B (Homo sapiens) (UniProt Q07343); assay: qHTS Assay for Inhibitors of PDE-IV (AID 607; active = well fitted activation curve with a large enough effect in the main read-out, with a control signal flat, not every such curve was filed as active; also: % of control where 0% means no effect); conditions: HEK293 ACTOne CNG channel cells, membrane potential fluorescence; series mostly up to 22.9 µM
How it was run: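 The readout is membrane depolarisation from a cAMP-sensing CNG channel, detected with a potential dye at ex 535/em 590. Cells were HEK293-derived (endogenous PDE-IV) at 1000 cells/well, titrated up to 22.9 uM final.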

[9] = biological target: Cytochrome P450 3A4 (Homo sapiens) (UniProt P08684); assay: qHTS Assay for Activators of Cytochrome P450 3A4 (AID 885; active = well fitted curve in the direction sought with a large enough effect; an effect the other way counts as inactive or inconclusive; also: nearly all actives have a fitted effect of over 65% in size); conditions: recombinant CYP3A4, Luciferin-PPXE luminescence, 60 min; series mostly up to 11.4 µM
How it was run: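 Activators are scored by enhanced luminescence from CYP3A4 conversion of luciferin-PPXE (25uM, equal to KM) to luciferin, after 60 min at RT with an NADPH-regenerating system.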

[10] = biological target: Mitogen-activated protein kinase 10 (Mus musculus) (UniProt Q61831); assay: JNK3 AlphaScreen Assay (AID 530); conditions: JNK3 lysate, c-Jun phosphorylation; series mostly up to 11.4 µM;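 also: kinase came from lysate of stimulated human HepG2 cells; signal reports phosphorylation of biotinylated GST-cJun 1-79 at Ser73 with 10 µM ATP; % is scaled to controls: 0 for no effect and ±100 for the full control effect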
How it was run: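 Biotinylated GST-cJun(1-79) served as substrate for JNK3 in HepG2 lysates stimulated with IL-1beta and TNF-alpha. ATP was 10 uM final, pH 7.6. Ser73 phosphorylation was quantified by AlphaScreen (680 nm excitation).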

[11] = biological target: Cytochrome P450 2C9 (Homo sapiens) (UniProt P11712); assay: qHTS Assay for Inhibitors and Substrates of Cytochrome P450 2C9 (AID 883; active = well fitted curve in the direction sought with a large enough effect; an effect the other way counts as inactive or inconclusive; also: nearly all actives have a fitted effect of over 60% in size; also: potency is read from the fitted curve at half-maximal effect); conditions: recombinant CYP2C9, luciferin-H luminescence, 60 min; series mostly up to 11.4 µM
How it was run: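 CYP2C9 deoxyluciferin hydroxylation, 37C, 60 min with NADPH regeneration; 10nM enzyme, 100uM Luciferin-H (KM). Glo detection reagent stopped reaction; luminescence normalized to sulphaphenazole (57uM) full inhibition.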

[12] = biological target: Cytochrome P450 2C19 (Homo sapiens) (UniProt P33261); assay: qHTS Assay for Inhibitors and Substrates of Cytochrome P450 2C19 (AID 899; active = well fitted curve in the direction sought with a large enough effect; an effect the other way counts as inactive or inconclusive; also: % is scaled to controls: 0 for no effect and ±100 for the full control effect; nearly all actives have a fitted effect of over 60% in size); conditions: recombinant CYP2C19, luciferin-H EGE luminescence; series mostly up to 11.4 µM
How it was run: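 In 50mM KPO4, the reaction held 5nM enzyme and KM-level (10uM) Luciferin-H EGE; it ran 60 min at 37C after NADPH regeneration and a 10 min compound preincubation. Luminescence values were scaled to 57uM ketoconazole as complete inhibition.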

[13] = qHTS Assay for Identification of Small Molecule Agonists for Hypoxia Response Element Signaling Pathway (AID 914; active = well fitted activation curve with a large enough effect in the signal ratio, with a control signal flat, not every such curve was filed as active; the % refers to the signal ratio; also: % of control where 0% means no effect); conditions: ME-180 (cervical carcinoma) HRE-bla reporter, beta-lactamase ratio, CoCl2, 17 h; activation: active compounds read high
How it was run: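 qHTS titration; ME-180 HRE-bla cells; EC50 CoCl2 co-treatment, 17 h at 37 degrees Celsius; CCF4 dye, ex 405nm, em 460nm and 530nm; %Activity from ratio; AC50.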

Sequence of Cytochrome P450 1A2 (Homo sapiens) (P05177 whole entry, looked up): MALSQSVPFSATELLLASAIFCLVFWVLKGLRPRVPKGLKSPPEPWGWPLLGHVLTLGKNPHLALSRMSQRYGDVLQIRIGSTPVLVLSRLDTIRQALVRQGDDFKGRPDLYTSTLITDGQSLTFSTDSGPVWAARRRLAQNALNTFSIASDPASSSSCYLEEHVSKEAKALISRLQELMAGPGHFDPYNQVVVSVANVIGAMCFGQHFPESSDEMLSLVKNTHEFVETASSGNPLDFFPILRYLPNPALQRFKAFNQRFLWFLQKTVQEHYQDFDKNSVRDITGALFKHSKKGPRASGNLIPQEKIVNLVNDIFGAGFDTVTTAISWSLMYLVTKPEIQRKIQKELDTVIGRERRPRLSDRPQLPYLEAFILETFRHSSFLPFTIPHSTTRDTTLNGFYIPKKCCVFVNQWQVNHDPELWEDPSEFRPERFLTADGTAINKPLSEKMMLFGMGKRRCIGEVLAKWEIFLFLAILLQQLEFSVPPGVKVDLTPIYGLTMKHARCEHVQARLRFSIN
Sequence of 3',5'-cyclic-AMP phosphodiesterase 4B (Homo sapiens) (Q07343 whole entry, looked up): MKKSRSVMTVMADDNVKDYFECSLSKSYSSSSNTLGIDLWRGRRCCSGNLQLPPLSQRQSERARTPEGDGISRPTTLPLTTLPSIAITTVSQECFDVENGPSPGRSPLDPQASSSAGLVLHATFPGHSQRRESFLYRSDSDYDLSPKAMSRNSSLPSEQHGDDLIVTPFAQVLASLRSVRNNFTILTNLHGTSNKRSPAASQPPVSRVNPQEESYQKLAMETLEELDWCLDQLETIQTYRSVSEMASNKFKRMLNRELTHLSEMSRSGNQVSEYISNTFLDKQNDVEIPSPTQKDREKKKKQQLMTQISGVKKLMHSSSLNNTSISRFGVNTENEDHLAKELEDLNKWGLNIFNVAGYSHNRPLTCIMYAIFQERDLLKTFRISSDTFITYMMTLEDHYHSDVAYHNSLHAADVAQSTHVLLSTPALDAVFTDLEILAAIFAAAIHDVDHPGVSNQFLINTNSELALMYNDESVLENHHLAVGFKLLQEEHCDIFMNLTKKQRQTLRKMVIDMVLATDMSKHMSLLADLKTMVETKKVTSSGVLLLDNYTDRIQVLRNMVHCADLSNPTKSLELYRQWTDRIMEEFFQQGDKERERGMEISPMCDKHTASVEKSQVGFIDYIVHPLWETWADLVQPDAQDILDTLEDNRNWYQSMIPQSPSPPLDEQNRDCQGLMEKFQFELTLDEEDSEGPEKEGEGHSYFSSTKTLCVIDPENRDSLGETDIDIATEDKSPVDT
Sequence of Glucocorticoid receptor (Homo sapiens) (P04150 whole entry, looked up, the tested form may be a part): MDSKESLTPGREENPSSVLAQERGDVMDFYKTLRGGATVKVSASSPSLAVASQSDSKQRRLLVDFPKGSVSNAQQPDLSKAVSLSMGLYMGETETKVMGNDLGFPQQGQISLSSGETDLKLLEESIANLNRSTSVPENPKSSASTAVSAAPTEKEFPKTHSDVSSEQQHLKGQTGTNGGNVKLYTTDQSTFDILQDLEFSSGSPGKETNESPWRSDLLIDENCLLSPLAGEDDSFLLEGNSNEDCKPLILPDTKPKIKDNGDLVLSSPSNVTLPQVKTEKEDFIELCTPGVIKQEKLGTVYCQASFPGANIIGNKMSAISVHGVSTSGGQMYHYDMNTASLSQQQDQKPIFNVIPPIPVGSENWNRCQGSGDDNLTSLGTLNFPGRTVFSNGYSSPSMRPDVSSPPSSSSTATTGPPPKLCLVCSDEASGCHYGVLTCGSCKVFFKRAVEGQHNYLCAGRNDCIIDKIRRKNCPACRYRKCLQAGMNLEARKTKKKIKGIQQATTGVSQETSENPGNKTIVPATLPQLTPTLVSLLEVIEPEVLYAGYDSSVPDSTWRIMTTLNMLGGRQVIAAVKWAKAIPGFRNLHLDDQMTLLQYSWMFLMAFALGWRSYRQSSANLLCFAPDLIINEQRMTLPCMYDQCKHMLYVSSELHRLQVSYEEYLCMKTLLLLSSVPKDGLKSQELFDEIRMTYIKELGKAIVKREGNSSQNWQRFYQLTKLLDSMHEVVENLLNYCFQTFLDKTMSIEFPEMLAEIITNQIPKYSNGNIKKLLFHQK
Sequence of Lysosomal acid glucosylceramidase (Homo sapiens) (P04062 whole entry, looked up): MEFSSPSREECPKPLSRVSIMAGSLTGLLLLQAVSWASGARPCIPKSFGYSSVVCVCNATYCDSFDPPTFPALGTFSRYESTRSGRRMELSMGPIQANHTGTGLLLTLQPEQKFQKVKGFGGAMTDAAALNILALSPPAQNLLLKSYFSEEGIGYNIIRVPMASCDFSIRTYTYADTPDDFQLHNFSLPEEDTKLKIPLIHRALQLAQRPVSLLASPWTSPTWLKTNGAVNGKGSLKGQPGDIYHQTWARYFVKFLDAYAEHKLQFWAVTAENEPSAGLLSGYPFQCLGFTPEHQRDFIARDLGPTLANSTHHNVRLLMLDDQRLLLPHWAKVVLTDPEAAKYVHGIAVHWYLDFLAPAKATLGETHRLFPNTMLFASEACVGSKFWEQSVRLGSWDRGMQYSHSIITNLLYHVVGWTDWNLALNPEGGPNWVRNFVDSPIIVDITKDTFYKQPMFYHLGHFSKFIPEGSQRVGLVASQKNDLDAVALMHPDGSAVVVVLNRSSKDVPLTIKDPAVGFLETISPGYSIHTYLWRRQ
Sequence of Cytochrome P450 3A4 (Homo sapiens) (P08684 whole entry, looked up): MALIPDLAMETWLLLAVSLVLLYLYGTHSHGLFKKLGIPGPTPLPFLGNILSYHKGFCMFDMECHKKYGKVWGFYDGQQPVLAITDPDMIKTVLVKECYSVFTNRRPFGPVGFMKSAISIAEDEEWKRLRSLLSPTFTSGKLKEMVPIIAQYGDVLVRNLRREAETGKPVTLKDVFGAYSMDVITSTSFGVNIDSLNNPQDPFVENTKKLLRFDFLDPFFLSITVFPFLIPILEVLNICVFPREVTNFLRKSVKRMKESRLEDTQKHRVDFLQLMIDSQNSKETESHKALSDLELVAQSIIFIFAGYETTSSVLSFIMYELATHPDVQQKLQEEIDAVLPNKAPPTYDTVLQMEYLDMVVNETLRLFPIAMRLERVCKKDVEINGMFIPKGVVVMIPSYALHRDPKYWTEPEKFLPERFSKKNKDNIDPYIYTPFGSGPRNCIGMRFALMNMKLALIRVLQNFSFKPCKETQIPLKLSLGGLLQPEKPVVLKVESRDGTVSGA
Sequence of Cytochrome P450 2C9 (Homo sapiens) (P11712 whole entry, looked up): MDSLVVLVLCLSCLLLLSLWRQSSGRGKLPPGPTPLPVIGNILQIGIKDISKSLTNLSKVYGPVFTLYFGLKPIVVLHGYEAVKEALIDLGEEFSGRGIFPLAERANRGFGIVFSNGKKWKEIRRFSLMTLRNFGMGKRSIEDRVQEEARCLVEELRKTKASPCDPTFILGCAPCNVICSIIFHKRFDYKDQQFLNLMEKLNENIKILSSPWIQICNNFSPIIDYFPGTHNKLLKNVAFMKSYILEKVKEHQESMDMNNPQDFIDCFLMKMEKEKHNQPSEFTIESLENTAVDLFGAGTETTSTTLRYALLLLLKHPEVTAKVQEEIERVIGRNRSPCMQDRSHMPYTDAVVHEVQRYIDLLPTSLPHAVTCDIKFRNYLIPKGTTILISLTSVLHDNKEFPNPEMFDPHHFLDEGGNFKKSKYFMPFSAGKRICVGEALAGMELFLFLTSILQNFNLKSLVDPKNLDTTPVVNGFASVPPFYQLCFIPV
Sequence of Cytochrome P450 2C19 (Homo sapiens) (P33261 whole entry, looked up): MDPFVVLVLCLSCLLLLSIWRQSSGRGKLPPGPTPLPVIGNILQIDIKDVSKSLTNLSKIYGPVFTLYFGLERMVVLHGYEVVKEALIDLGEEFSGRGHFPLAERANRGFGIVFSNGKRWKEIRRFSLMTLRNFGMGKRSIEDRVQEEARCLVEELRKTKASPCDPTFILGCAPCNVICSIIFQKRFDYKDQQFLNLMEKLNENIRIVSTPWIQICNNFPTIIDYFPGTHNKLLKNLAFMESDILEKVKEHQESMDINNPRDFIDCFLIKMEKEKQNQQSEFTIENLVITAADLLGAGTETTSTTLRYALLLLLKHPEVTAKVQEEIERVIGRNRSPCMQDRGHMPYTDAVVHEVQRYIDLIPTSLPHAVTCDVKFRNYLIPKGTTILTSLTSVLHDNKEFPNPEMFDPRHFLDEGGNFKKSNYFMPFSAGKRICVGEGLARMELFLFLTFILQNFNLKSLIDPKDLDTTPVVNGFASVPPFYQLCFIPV

CN(C)c1ccc(N=Nc2cccc3ccoc23)cc1
active: Potency [3] 0.251 µM
inactive: Potency [1] > 11.4 µM | activity change, negative = inhibition [2] 1.15% | activity change, negative = inhibition [4] -18.9% | activity, negative = inhibition [5] 4.35% | Potency [6] > 46 µM | Potency [7] > 9.22 µM | Potency [8] | Potency [9]

CC(=O)Nc1nc(NC(C)=O)c2[nH]c(CO)nc2n1
inactive: Potency [1] > 11.4 µM | activity change, negative = inhibition [2] 9.97% | Potency [3] | activity change, negative = inhibition [4] 1.8% | Potency [6] > 46 µM | Potency [7] > 9.22 µM | Potency [10] | Potency [8]

O=C(O)c1ccccc1-c1ccccc1C(=O)Nc1ccc2c(c1)Cc1cc(F)ccc1-2
active: Potency [3] 3.98 µM | Potency [11] 2.51 µM
inactive: Potency [1] > 11.4 µM | activity change, negative = inhibition [2] -17.3% | activity change, negative = inhibition [4] -16.2% | Potency [6] > 46 µM | Potency [7] > 9.22 µM | Potency [10] | Potency [8]

C[C@@]12CCC(=O)C=C1CC[C@H]1[C@@H]2[C@@H](O)C[C@]2(C)[C@@H]1CC[C@@]2(O)C(=O)CO
inactive: Potency [1] > 11.4 µM | activity change, negative = inhibition [2] -10.2% | Potency [3] | activity change, negative = inhibition [4] 14% | activity, negative = inhibition [5] 4.86% | Potency [10] | Potency [8] | Potency [12]

COc1ccc(C(=O)N2CCC3(CCCN(C(=O)Nc4cccc(F)c4)C3)CC2)cc1
inactive: Potency [1] > 11.4 µM | activity change, negative = inhibition [2] -10.3% | activity change, negative = inhibition [4] 5.86% | activity, negative = inhibition [5] -13.8% | Potency [7] > 46 µM | Potency [10] | Potency [9] | activation [13] -19.5%
active: Potency [3] 20 µM

Cc1[nH]c2ccccc2c1-c1cc(-c2cc(-c3c(C)[nH]c4ccccc34)on2)no1
inactive: Potency [1] > 11.4 µM | activity change, negative = inhibition [2] 5.07% | activity change, negative = inhibition [4] -7.58% | activity, negative = inhibition [5] -1.93% | Potency [7] > 9.22 µM | Potency [10] | Potency [8] | Potency [11]
active: Potency [3] 0.398 µM

N[C@@H](Cc1ccnnc1)C(=O)O
inactive: Potency [1] > 11.4 µM | activity change, negative = inhibition [2] -10.1% | activity change, negative = inhibition [3] -10.6% [at 2.29 µM] | activity change, negative = inhibition [4] 13.5% | activity, negative = inhibition [5] -4.41% | Potency [10]

CC(C)(N)CO[C@H]1C[C@H]2CC[C@@]1(C)C2(C)C
inactive: Potency [1] > 11.4 µM | activity change, negative = inhibition [2] 4.93% | Potency [3] | activity change, negative = inhibition [4] 3.38% | Potency [6] > 46 µM | Potency [7] > 9.22 µM | Potency [10] | Potency [8]

From PubChem BioAssay (NCATS)
